# PubChem BioAssay (NCI)
# This is part of a sample that, as a whole, favours compounds with a hit. Of some 79,000 tested, about 15% had one in any assay. A number with no mark means an inactive call. The source made the active and inactive calls. Rule as the data show it: active = growth inhibition above about 70%; inactive = the rest.
# Experiments:
# [1] = NCI Yeast Anticancer Drug Screen. Data for the mlh1 strain (AID 171);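 also: 0% = growth of vehicle-treated control cultures of the same strain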; settings: S. cerevisiae mlh1 strain growth inhibition, active compounds read high
# Method in brief: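 Compounds are applied to a genetically altered yeast strain, and its growth is compared with that of vehicle-treated cultures to give percent inhibition.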
# [2] = NCI Yeast Anticancer Drug Screen. Data for the sgs1 strain (AID 173);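 also: 0% = growth of vehicle-only control cultures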; settings: S. cerevisiae sgs1 mutant, active compounds read high
# Method in brief: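 Compounds applied to genetically altered yeast; growth compared with vehicle-treated cultures to give % inhibition.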
# [3] = NCI Yeast Anticancer Drug Screen. Data for the mlh1 rad18 strain (AID 175); settings: S. cerevisiae mlh1 rad18 strain growth inhibition, active compounds read high
# Method in brief: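 Cells of a genetically altered yeast strain, deficient in DNA damage repair, were treated with compound. Their growth was then compared with that of vehicle-treated cultures to give inhibition.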
# [4] = NCI Yeast Anticancer Drug Screen. Data for the rad18 strain (AID 177); settings: S. cerevisiae rad18 mutant growth inhibition, active compounds read high
# Method in brief: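 Compounds are applied to a repair-deficient yeast strain, and growth is compared with that of vehicle-treated cultures to give percent inhibition.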
# [5] = NCI Yeast Anticancer Drug Screen. Data for the wt1 strain (AID 149);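 also: 0% = growth of vehicle-treated wt1 cultures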; settings: S. cerevisiae wt1 strain (SPY 50644) growth inhibition, active compounds read high
# Method in brief: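 Vehicle-normalised growth inhibition; strain wt1; compound exposure.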
# [6] = NCI Yeast Anticancer Drug Screen. Data for the rad50EPP+ strain (AID 151);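 also: 0% = growth of vehicle-treated control cultures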; settings: S. cerevisiae rad50 mutant strain, active compounds read high
# Method in brief: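 rad50EPP+ yeast treated with test compounds. Readout: growth vs vehicle control.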
# [7] = NCI Yeast Anticancer Drug Screen. Data for the mgt1 strain (AID 153); settings: S. cerevisiae mgt1 mutant growth inhibition, active compounds read high
# Method in brief: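 Growth inhibition relative to vehicle controls was scored for the mgt1 yeast strain after compound exposure.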
# [8] = NCI Yeast Anticancer Drug Screen. Data for the rad50 strain (AID 155);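 also: 0% = growth of vehicle-only cultures of the same strain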; settings: S. cerevisiae rad50 strain growth inhibition, active compounds read high
# Method in brief: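 A DNA repair-deficient yeast mutant serves as the test organism; compound-induced growth inhibition is calculated against vehicle-treated cells.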
# [9] = NCI Yeast Anticancer Drug Screen. Data for the mec2-1 strain (AID 157); settings: S. cerevisiae mec2-1 strain, active compounds read high
# Method in brief: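 Growth inhibition is read against vehicle-treated controls after compound exposure of the mec2-1 yeast strain, which is defective in DNA damage repair or cell cycle control.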
# [10] = NCI Yeast Anticancer Drug Screen. Data for the rad14 strain (AID 159);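 also: 0% = growth of vehicle-treated control cultures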; settings: S. cerevisiae rad14 strain growth inhibition, active compounds read high
# Method in brief: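 Vehicle-treated cultures served as the baseline for growth inhibition of a DNA repair-mutant yeast strain exposed to each compound.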
# [11] = NCI Yeast Anticancer Drug Screen. Data for the sgs1 mgt1 strain (AID 161);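 also: 0% = growth of cultures given vehicle only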; settings: S. cerevisiae sgs1 mgt1 strain, active compounds read high
# Method in brief: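 This yeast growth screen uses a strain with defined DNA-repair lesions; compound-treated growth is compared with vehicle-treated growth.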
# [12] = NCI Yeast Anticancer Drug Screen. Data for the CLN2oe strain (AID 163);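 also: 0% = growth of vehicle-only control cultures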; settings: S. cerevisiae CLN2oe strain, active compounds read high
# Method in brief: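 Compound-treated yeast; growth vs vehicle ctrl = % inhibition. Genetically altered strain (cell-cycle control).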
# [13] = NCI Yeast Anticancer Drug Screen. Data for the cln2 rad14 strain (AID 165);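 also: 0% = growth equal to vehicle treated cultures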; settings: S. cerevisiae cln2 rad14 strain, active compounds read high
# Method in brief: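 Growth inhibition, relative to vehicle-treated controls, is the read-out. The test organism is a yeast strain with defined genetic alterations, cln2 rad14.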
# [14] = NCI Yeast Anticancer Drug Screen. Data for the bub3 strain (AID 167); settings: S. cerevisiae bub3 mutant strain, active compounds read high
# Method in brief: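 Inhibition values come from growth of compound-treated mutant yeast normalised to vehicle-treated controls.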
# [15] = NCI Yeast Anticancer Drug Screen. Data for the wt2 strain (AID 169);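 also: 0% = growth of vehicle-treated yeast cultures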; settings: S. cerevisiae wt2 strain growth inhibition, active compounds read high
# Method in brief: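 Compound exposure of yeast; growth compared with vehicle controls; inhibition reported.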
# [16] = NCI Yeast Anticancer Drug Screen. Data for the rad52 strain (AID 147);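 also: 0% = growth of vehicle-treated control cultures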; settings: S. cerevisiae rad52 mutant growth inhibition, active compounds read high
# Method in brief: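 DNA repair-defective yeast; compound exposure; growth scored against vehicle controls.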
# [17] = at 5.0 µM (retest, dose inferred, filed as 0.5)
# [18] = at 50.0 µM (retest, dose inferred, filed as 5.0)
smiles,measurement,setting,value
CC(C)c1ccc(C2NC(=S)NC3=C2c2ccccc2C3=O)cc1 (stereo not drawn),growth inhibition,[1]; at 1.2 µM,10%
same,growth inhibition,[1]; at 3.7 µM,-1%
same,growth inhibition,[1]; at 11.0 µM,3%
same,growth inhibition,[1]; at 33.0 µM,26%
same,growth inhibition,[1]; at 100.0 µM,52%
same,growth inhibition,[2]; at 1.2 µM,23%
same,growth inhibition,[2]; at 3.7 µM,12%
same,growth inhibition,[2]; at 11.0 µM,16%
same,growth inhibition,[2]; at 33.0 µM,26%
same,growth inhibition,[2]; at 100.0 µM,43%
same,growth inhibition,[3]; [17],-36%
same,growth inhibition,[3]; [18],32%
same,growth inhibition,[3]; at 50.0 µM,74.1% (active)
same,growth inhibition,[4]; at 1.2 µM,2%
same,growth inhibition,[4]; at 3.7 µM,8%
same,growth inhibition,[4]; at 11.0 µM,10%
same,growth inhibition,[4]; at 33.0 µM,13%
same,growth inhibition,[4]; at 100.0 µM,38%
N=c1oc2ccccc2cc1-c1nc2ccccc2[nH]1,growth inhibition,[5]; at 1.2 µM,1%
same,growth inhibition,[5]; at 3.7 µM,9%
same,growth inhibition,[5]; at 11.0 µM,15%
same,growth inhibition,[5]; at 33.0 µM,28%
same,growth inhibition,[5]; at 100.0 µM,45%
same,growth inhibition,[6]; at 1.2 µM,30%
same,growth inhibition,[6]; at 3.7 µM,48%
same,growth inhibition,[6]; at 11.0 µM,58%
same,growth inhibition,[6]; at 33.0 µM,85% (active)
same,growth inhibition,[6]; at 100.0 µM,91% (active)
same,growth inhibition,[7]; at 1.2 µM,13%
same,growth inhibition,[7]; at 3.7 µM,11%
same,growth inhibition,[7]; at 11.0 µM,24%
same,growth inhibition,[7]; at 33.0 µM,43%
same,growth inhibition,[7]; at 100.0 µM,79% (active)
same,growth inhibition,[8]; at 1.2 µM,15%
same,growth inhibition,[8]; at 3.7 µM,18%
same,growth inhibition,[8]; [17],7%
same,growth inhibition,[8]; at 11.0 µM,31%
same,growth inhibition,[8]; at 33.0 µM,64%
same,growth inhibition,[8]; [18],85% (active)
same,growth inhibition,[8]; at 50.0 µM,70%
same,growth inhibition,[8]; at 100.0 µM,88% (active)
same,growth inhibition,[9]; at 1.2 µM,-6%
same,growth inhibition,[9]; at 3.7 µM,10%
same,growth inhibition,[9]; [17],2%
same,growth inhibition,[9]; at 11.0 µM,11%
same,growth inhibition,[9]; at 33.0 µM,26%
same,growth inhibition,[9]; [18],66%
same,growth inhibition,[9]; at 50.0 µM,31.8%
same,growth inhibition,[9]; at 100.0 µM,62%
same,growth inhibition,[10]; at 1.2 µM,5%
same,growth inhibition,[10]; at 3.7 µM,11%
same,growth inhibition,[10]; at 11.0 µM,25%
same,growth inhibition,[10]; at 33.0 µM,39%
same,growth inhibition,[10]; at 100.0 µM,88% (active)
same,growth inhibition,[11]; [17],13%
same,growth inhibition,[11]; [18],62%
same,growth inhibition,[11]; at 50.0 µM,47.8%
same,growth inhibition,[12]; at 1.2 µM,6%
same,growth inhibition,[12]; at 3.7 µM,-21%
same,growth inhibition,[12]; at 11.0 µM,12%
same,growth inhibition,[12]; at 33.0 µM,25%
same,growth inhibition,[12]; at 100.0 µM,47%
same,growth inhibition,[13]; [17],5%
same,growth inhibition,[13]; [18],27%
same,growth inhibition,[13]; at 50.0 µM,28.3%
same,growth inhibition,[14]; at 1.2 µM,-13%
same,growth inhibition,[14]; at 3.7 µM,-12%
same,growth inhibition,[14]; [17],23%
same,growth inhibition,[14]; at 11.0 µM,-3%
same,growth inhibition,[14]; at 33.0 µM,9%
same,growth inhibition,[14]; [18],56%
same,growth inhibition,[14]; at 50.0 µM,33.8%
same,growth inhibition,[14]; at 100.0 µM,57%
same,growth inhibition,[15]; at 1.2 µM,-31%
same,growth inhibition,[15]; at 3.7 µM,-29%
same,growth inhibition,[15]; at 11.0 µM,-13%
same,growth inhibition,[15]; at 33.0 µM,47%
same,growth inhibition,[15]; at 100.0 µM,80% (active)
same,growth inhibition,[1]; at 1.2 µM,0%
same,growth inhibition,[1]; at 3.7 µM,3%
same,growth inhibition,[1]; at 11.0 µM,17%
same,growth inhibition,[1]; at 33.0 µM,42%
same,growth inhibition,[1]; at 100.0 µM,82% (active)
same,growth inhibition,[2]; at 1.2 µM,15%
same,growth inhibition,[2]; at 3.7 µM,28%
same,growth inhibition,[2]; at 11.0 µM,41%
same,growth inhibition,[2]; at 33.0 µM,59%
same,growth inhibition,[2]; at 100.0 µM,82% (active)
same,growth inhibition,[3]; [17],6%
same,growth inhibition,[3]; [18],84% (active)
same,growth inhibition,[3]; at 50.0 µM,16.6%
same,growth inhibition,[4]; at 1.2 µM,2%
same,growth inhibition,[4]; at 3.7 µM,5%
same,growth inhibition,[4]; at 11.0 µM,14%
same,growth inhibition,[4]; at 33.0 µM,27%
same,growth inhibition,[4]; at 100.0 µM,71% (active)
Cc1ccc2nc(N/N=C/c3ccc(C)s3)cc(C)c2c1,growth inhibition,[16]; at 1.2 µM,-26%
same,growth inhibition,[16]; at 3.7 µM,-40%
same,growth inhibition,[16]; at 11.0 µM,-47%
same,growth inhibition,[16]; at 33.0 µM,98% (active)
same,growth inhibition,[16]; at 100.0 µM,98% (active)
same,growth inhibition,[5]; at 1.2 µM,-27%
same,growth inhibition,[5]; at 3.7 µM,-18%
same,growth inhibition,[5]; at 11.0 µM,1%
same,growth inhibition,[5]; at 33.0 µM,99% (active)
same,growth inhibition,[5]; at 100.0 µM,94% (active)
same,growth inhibition,[6]; at 1.2 µM,-15%
same,growth inhibition,[6]; at 3.7 µM,-5%
same,growth inhibition,[6]; at 11.0 µM,2%
same,growth inhibition,[6]; at 33.0 µM,44%
same,growth inhibition,[6]; at 100.0 µM,70% (active)
same,growth inhibition,[9]; at 1.2 µM,-23%
same,growth inhibition,[9]; at 3.7 µM,-17%
same,growth inhibition,[9]; [17],12%
same,growth inhibition,[9]; at 11.0 µM,-19%
same,growth inhibition,[9]; at 33.0 µM,99% (active)
same,growth inhibition,[9]; [18],99% (active)
same,growth inhibition,[9]; at 50.0 µM,92.7% (active)
same,growth inhibition,[9]; at 100.0 µM,96% (active)
same,growth inhibition,[10]; at 1.2 µM,-32%
same,growth inhibition,[10]; at 3.7 µM,-18%
same,growth inhibition,[10]; at 11.0 µM,0%
same,growth inhibition,[10]; at 33.0 µM,99% (active)
same,growth inhibition,[10]; at 100.0 µM,98% (active)
same,growth inhibition,[11]; [17],10%
same,growth inhibition,[11]; [18],9%
same,growth inhibition,[11]; at 50.0 µM,91.8% (active)
same,growth inhibition,[12]; at 1.2 µM,5%
same,growth inhibition,[12]; at 3.7 µM,-5%
same,growth inhibition,[12]; at 11.0 µM,7%
same,growth inhibition,[12]; at 33.0 µM,99% (active)
same,growth inhibition,[12]; at 100.0 µM,93% (active)
same,growth inhibition,[14]; at 1.2 µM,-6%
same,growth inhibition,[14]; at 3.7 µM,5%
same,growth inhibition,[14]; [17],7%
same,growth inhibition,[14]; at 11.0 µM,15%
same,growth inhibition,[14]; at 33.0 µM,99% (active)
same,growth inhibition,[14]; [18],-10%
same,growth inhibition,[14]; at 50.0 µM,91.7% (active)
same,growth inhibition,[14]; at 100.0 µM,95% (active)
same,growth inhibition,[1]; at 1.2 µM,-18%
same,growth inhibition,[1]; at 3.7 µM,-28%
same,growth inhibition,[1]; at 11.0 µM,-10%
same,growth inhibition,[1]; at 33.0 µM,99% (active)
same,growth inhibition,[1]; at 100.0 µM,99% (active)
same,growth inhibition,[2]; at 1.2 µM,-12%
same,growth inhibition,[2]; at 3.7 µM,-19%
same,growth inhibition,[2]; at 11.0 µM,-1%
same,growth inhibition,[2]; at 33.0 µM,99% (active)
same,growth inhibition,[2]; at 100.0 µM,93% (active)
same,growth inhibition,[3]; [17],31%
same,growth inhibition,[3]; [18],98% (active)
same,growth inhibition,[3]; at 50.0 µM,91.2% (active)
